Most compounds without a hit are left out; they make up all but 6.6% or so of the library.
Bead autofluor = flagged as autofluorescent in microsphere protease counterscreen; compound autofluorescence counterscreen, microsphere flow cytometry; hits give high values; fluorescence intensity (concentration not given with the values); hit rate 3.1% among 360,000; in the data active = fluorescence intensity above about 16000; inconclusive = no clear call, values can overlap the other calls
Anthrax LF prot = anthrax lethal factor protease inhibition; P15917; multiplex microsphere protease cleavage assay, LF; inhibition, % at 10 µM; hit rate 0.12% among 360,000; also: plate controls were buffer without enzyme for full effect and enzyme alone for no effect
Target sequence (P15917 whole entry, looked up): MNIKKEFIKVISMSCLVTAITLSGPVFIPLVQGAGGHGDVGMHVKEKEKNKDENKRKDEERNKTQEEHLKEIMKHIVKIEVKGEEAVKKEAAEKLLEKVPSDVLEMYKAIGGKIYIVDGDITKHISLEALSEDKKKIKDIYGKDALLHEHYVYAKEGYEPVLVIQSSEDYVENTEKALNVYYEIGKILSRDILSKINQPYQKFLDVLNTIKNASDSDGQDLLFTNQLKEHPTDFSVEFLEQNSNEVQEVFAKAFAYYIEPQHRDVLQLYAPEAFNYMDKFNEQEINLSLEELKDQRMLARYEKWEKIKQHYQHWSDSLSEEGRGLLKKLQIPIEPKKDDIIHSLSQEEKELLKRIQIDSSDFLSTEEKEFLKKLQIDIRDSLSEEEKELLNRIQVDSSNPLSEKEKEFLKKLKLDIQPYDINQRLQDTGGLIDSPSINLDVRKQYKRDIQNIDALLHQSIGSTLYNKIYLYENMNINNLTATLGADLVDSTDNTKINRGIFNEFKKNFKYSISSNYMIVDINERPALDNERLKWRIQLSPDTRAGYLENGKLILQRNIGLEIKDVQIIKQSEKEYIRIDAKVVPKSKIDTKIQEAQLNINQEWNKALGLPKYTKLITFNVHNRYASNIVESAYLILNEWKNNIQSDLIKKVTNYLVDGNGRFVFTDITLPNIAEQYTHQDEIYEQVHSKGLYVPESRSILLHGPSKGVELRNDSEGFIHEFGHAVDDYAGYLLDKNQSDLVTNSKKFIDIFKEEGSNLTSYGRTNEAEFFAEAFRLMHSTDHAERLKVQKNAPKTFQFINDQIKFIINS
BoNT-F LC inh = BoNT F light chain protease inhibition; inhibition, % at 10 µM; hit rate 0.22% among 360,000; Multiplex microsphere protease cleavage assay, flow cytometry; in the data active = inhibition above about 35%, passing the limit was not always enough; inconclusive = no clear call, values can overlap the other calls; also: plate controls were buffer without enzyme for full effect and enzyme alone for no effect
BoNT-A LC inh2 = BoNT A light chain protease inhibition; inhibition, % at 10 µM; multiplex microsphere protease substrate cleavage, flow cytometry; hit rate 0.17% among 360,000; also: plate controls were buffer without enzyme for full effect and enzyme alone for no effect
GDH-TPI counter-1 = GDH-TPI coupled enzyme inhibition counter-screen. AID 588335. inhibition, % at 4.8 µM. hit rate 1.2% among 360,000. GDH-TPI coupled enzyme counterscreen, NADH absorbance; in the data active = inhibition above about 30%;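 also: 0% = DMSO wells and 100% = wells lacking the enzyme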
Mtb FBA inh = inhibits M. tuberculosis FBA enzyme. P9WQA3. purified M. tuberculosis FBA, fluorescence read-out. inhibition, % at 1 µM. hit rate 2.3% among 360,000. AID 588726; in the data active = inhibition above about 27%;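 also: 0% = vehicle and 100% = reference inhibitor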
Mtb FBA confirm = Mtb FBA inhibition, confirmed. shares compounds with Mtb FBA inh. purified M. tuberculosis FBA, fluorescence read-out. inhibition, % at 1 µM. hit rate 78% among 5,600. AID 651616; in the data active = inhibition above about 27%;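 also: 0% = vehicle wells and 100% = reference inhibitor wells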
GDH-TPI counter-2 = counter-screen for M. tuberculosis FBA inhibitors: GDH-TPI coupled enzyme inhibition; hit rate 81% among 5,600; shares compounds with Mtb FBA inh; GDH-TPI coupled enzyme counterscreen, fluorescence; inhibition, % at 1 µM; in the data active = inhibition above about 10%
GDH-TPI dose = GDH-TPI dose response counter-screen for Mtb FBA; AID 652145; shares compounds with Mtb FBA inh; GDH-TPI coupled enzyme assay, fluorescence, artifact counterscreen; IC50, µM; hit rate 79% among 170; call rule not given here
The depositor's hits bear a star; ? = inconclusive; / = not tested or not shown; + = active, no number. Rule as the data show it, unless noted: active = inhibition above about 30%; inconclusive = no clear call, values can overlap the other calls; inactive = below that.

SMILES | Bead autofluor | Anthrax LF prot | BoNT-F LC inh | BoNT-A LC inh2 | GDH-TPI counter-1 | Mtb FBA inh | Mtb FBA confirm | GDH-TPI counter-2 | others
Fc1ccccc1/C=N/n1cc(-c2ccccc2)[nH]c1=S | 4255 | 3.0 | -3.9 | -0.6 | -2.0 | 51.0* | 136.7* | 127.2*
Cc1ccc(C(=O)NNC(=O)c2ccc(S(=O)(=O)N(C)c3ccccc3)cc2)cc1 | 6542 | 0.4 | -4.3 | -3.3 | -0.7 | 0.2 | / | /
Cc1cccc(-c2cc(NCCc3cccnc3)n3nccc3n2)c1 | 2886 | -22.2 | -54.4 | 15.6 | 3.5 | 31.6* | 46.2* | 35.2*
Cc1ccc(N2C(=O)N(CC(=O)Nc3ccc(C)c(C)c3)C(=O)C2C)cc1 (centres undefined) | 4448 | -1.9 | 7.3 | 0.8 | -1.1 | 2.2 | / | /
CCSc1ccccc1C(=O)Nc1nncs1 | 3808 | -0.5 | -8.0 | -0.5 | -2.2 | 2.9 | / | /
O=C(CS(=O)(=O)c1ccccc1)c1cc2cc(F)ccc2oc1=O | 5874 | -1.1 | -4.2 | -0.1 | -5.9 | 62.0* | 6.4 | -4.5
COc1ccc(-c2cc(C(=O)N3CCN(C(c4ccccc4)c4ccccc4)CC3)no2)cc1 | 11566 | -4.9 | -8.7 | -0.6 | 6.7 | -0.5 | / | /
COc1cccc2oc3ccc(C#Cc4ccccn4)cc3c(=O)c12 | 4211 | -5.7 | -2.4 | 0.0 | 11.4 | 86.5* | 99.4* | 82.9*
COc1ccc(/C=N/c2oc(-c3ccccc3)cc2C#N)cc1OC | 2618 | -1.2 | -5.0 | -0.1 | 2.0 | 48.4* | 28.1* | 24.6*
Cn1nc(C(=O)NC2CCCc3ccccc32)ccc1=O (centres undefined) | 2731 | 0.8 | -2.5 | -0.6 | 10.9 | 5.0 | / | /
Cc1cncc(NCc2ccc3c(c2)OCO3)n1 | 3837 | -3.9 | -2.9 | -0.2 | 18.8 | 2.8 | / | /
CCOc1cc(S(=O)(=O)NCCc2ccccc2C)c(OCC)cc1-n1cnnn1 | 8447 | 1.8 | -5.3 | -0.7 | 7.4 | 50.9* | 21.6 | 11.9*
Cc1cc(Cl)ccc1NC(=O)CCCN1C(=O)CCC1=O | 11642 | -0.9 | -5.7 | -0.2 | 4.6 | 0.9 | / | /
COc1ccc(-c2cnnn2-c2ccc(NC(=O)/C=C/c3ccc(OC)c(OC)c3)cc2)cc1 | 2381 | -0.6 | 3.8 | -0.4 | 7.6 | 2.1 | / | /
C/C=C(/C)C(=O)OC1c2c(ccc3ccc(=O)oc23)OC(C)(C)C1OC(C)=O (centres undefined) | 4189 | -1.0 | 4.3 | 1.0 | 14.3 | 15.3 | / | /
O=C(CN1CCN(S(=O)(=O)c2ccccc2)CC1)Nc1ccc2c(c1)CCC2 | 2622 | -3.0 | 0.8 | 0.2 | -1.5 | 0.0 | / | /
CC1(C)CC(=O)C([N+](=O)[O-])=C(NCCCC(=O)O)C1 | 2496 | -2.2 | 0.5 | -0.4 | 11.8 | -2.5 | / | /
COCCNC(=O)c1ccc(-c2cn[nH]c2)c2ccoc12 | 2997 | 3.0 | -2.4 | 0.2 | 12.5 | 56.6* | 43.5* | 36.6*
Cc1cc(C)nc(N2CCC(C(=O)NCc3ccco3)CC2)n1 | 8698 | 1.9 | -4.5 | -0.5 | 9.8 | 3.8 | / | /
CCN(CC)C(=O)[C@H]1C[C@H](CC(=O)NCCN2CCOCC2)C(=O)N2CCc3c([nH]c4cc(-c5ccco5)ccc34)[C@]12C | 3390 | -8.0 | 2.0 | 0.3 | 6.4 | 50.1* | 64.9* | 38.8*
COc1ccc(CCN=C(C)C2=C(O)C(c3ccccc3)OC2=O)cc1OC (centres undefined) | 4342 | -5.1 | -1.0 | -0.7 | -3.9 | 0.2 | / | /
FC(F)(F)c1nnc2c(Sc3ccccc3)nc3ccccc3n12 | 5577 | -4.6 | 2.1 | 1.1 | 2.7 | 0.8 | / | /
COc1ccc(NC(=O)C2CCC(=O)N2)cc1 (centres undefined) | 15411 | -2.0 | 2.4 | 2.0 | 2.5 | 0.4 | / | /
Nc1c(C(=O)NCc2ccco2)c2nc3ccccc3nc2n1CCN1CCCCC1 | 14811 | -11.3 | -38.3 | 3.1 | 17.7 | 90.7* | 13.1 | 4.6 | GDH-TPI dose=1.64*
Cn1cnc(S(=O)(=O)Nc2ccccc2C(=O)NCC2CC2)c1 | 5888 | -6.7 | -8.6 | -0.6 | 0.7 | 29.1* | 82.3* | 63.6*
SMILES | Bead autofluor | Anthrax LF prot | BoNT-F LC inh | BoNT-A LC inh2 | GDH-TPI counter-1 | Mtb FBA inh | Mtb FBA confirm | GDH-TPI counter-2 | others
CCC1CN(C(=O)NCc2cccc(OC)c2)c2ccccc2O1 (centres undefined) | 3853 | -4.1 | 1.3 | -0.7 | 3.5 | 67.9* | -0.4 | -5.7
C[C@H]1C=C(C(=O)NC2CC2)O[C@@H](OCc2ccc(CO)cc2)C1 | 4162 | 4.1 | -0.8 | -0.2 | 0.9 | -2.7 | / | /
CCCCc1cc(=O)oc2cc(C)cc(OCC(=O)NCC3CCC(C(=O)O)CC3)c12 (centres undefined) | 5962 | -1.8 | -6.4 | -0.2 | 2.1 | 67.0* | -0.5 | -1.6
O=C(c1cc2ccccc2oc1=O)N(Cc1ccccc1)Cc1ccc2c(c1)OCO2 | 4397 | -6.1 | 11.2 | -0.6 | -2.6 | 1.1 | / | /
CCOc1ccc(CN2CCNC(=O)C2CC(=O)NCCc2nc(C)c3c(n2)CCC3)cc1 (centres undefined) | 5913 | -1.3 | 12.5 | 2.0 | 5.0 | 27.7* | + | 154.0*
Cc1c(NC(=O)COc2ccc3ccc(=O)oc3c2)c(=O)n(-c2ccccc2)n1C | 5416 | -2.7 | -7.2 | -8.4 | 15.5 | 79.4* | 64.2* | 56.6*
COc1ccccc1/C=N/N1C(=O)C2C3C=CC(CC3)C2C1=O (centres undefined) | 3616 | -1.5 | -10.0 | -2.4 | 11.2 | 6.9 | / | /
COCCNC(=O)C(C#N)c1nc2ccccc2nc1N1CCCCCC1 (centres undefined) | 2602 | 11.1 | -2.3 | 9.8 | 19.4 | 37.0* | -3.5 | -4.2
COc1ccc(CCNc2nc(=O)[nH]nc2C)cc1OC | 10805 | -5.6 | -4.9 | -0.7 | 1.7 | -0.2 | / | /
Cc1nn(C)c(Cl)c1NC(=O)OCc1ccc(F)cc1 | 8567 | 14.5 | 4.3 | 1.6 | 4.4 | 2.3 | / | /
CCC(C)[C@H](NC(=O)OC(C)(C)C)C(=O)N/N=C/c1ccc2cc(OC)ccc2n1 (some centres undefined) | 2137 | 1.4 | 0.1 | 0.5 | 17.7 | 33.0* | + | 180.5*
CCCCC(=O)Nc1ccc(NC(=O)c2cccnc2)cn1 | 3873 | -2.5 | -6.6 | 0.6 | -5.6 | -1.0 | / | /
Cc1ccc(Sc2nc(-c3ccccc3)nnc2C(F)(F)F)cc1 | 11180 | -3.1 | -7.4 | -1.5 | -12.1 | 1.3 | / | /
COc1ccc(-c2cc(C(F)(F)F)nc(SCC(=O)NCCCN3CCOCC3)n2)cc1 | 2018 | -0.4 | -2.3 | -0.5 | 10.8 | 34.3* | 110.8* | 84.1*
Cc1cc2c(=O)cc(-c3ccccc3)oc2c(C(=O)O)c1C | 5243 | -3.3 | 4.4 | 0.5 | / | 38.7* | 55.9* | 47.6*
CC1(C)CC(=O)C2=C(C1)c1c(ccc3ccccc13)NC2c1ccc(Br)o1 (centres undefined) | / | / | / | / | 15.9 | 31.5* | 173.7* | 148.4*
CCn1c(=O)c2cc(C(=O)NCC(OC)OC)sc2c2ccccc21 | 3084 | 4.7 | 5.8 | 1.8 | 15.8 | 61.2* | + | 179.2*
CC(C)NC(=O)c1cc(-c2cccs2)nc2ccccc12 | 3376 | -11.7 | -0.2 | 0.4 | 1.3 | 71.4* | 144.7* | 113.1*

Screens (PubChem BioAssay)
